Results taken from PubChem BioAssay (EPA / NIEHS).
Active and inactive are the calls of the source. How the source made its calls: active means hit-call score of the fitted dose curve at least 0.9, where 1 is the maximum; inactive means score below 0.9.

Test: BSK_3C_SRB: Viability Assessment in the BioMAP Diversity Plus: 3C Assay (AID 2283023);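 further: fitted both ways against DMSO so a hit may be signal rise or drop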
Details: primary human endothelial cells (HUVEC)
Procedure: BSK_3C is a cell-based, multiplexed-readout assay that uses umbilical vein endothelium, a human vascular primary cell, with measurements taken at 24 hours after chemical dosing in a 96-well plate.BSK_3C_SRB is an assay component measured in the BSK_3C assay. It measures 0.1% sulforhodamine related to cell death using Sulforhodamine staining technology.Data from the assay component BSK_3C_SRB was analyzed into 1 assay endpoint. This assay endpoint, BSK_3C_SRB, was analyzed with bidirectional fitting relative to DMSO as the negative control and baseline of activity. Using a type of viability reporter, gain or loss-of-signal activity can be used to understand changes in the signaling. Furthermore, this assay endpoint can be referred to as a primary readout, because this assay has produced multiple assay endpoints where this one serves a signaling function. To generalize the intended target to other relatable targets, this assay endpoint is annotated to the cell morphology intended target family, where the subfamily is cell conformation.
The levels of cell surface (or secreted, indicated by the prefix "s") biomarker endpoints were measured by ELISA. Overt cytotoxicity to cells in confluent adherent cultures (all systems other than the BT system) was assessed by measuring total protein levels using sulforhodamine B (SRB) staining in parallel cultures at the time of biomarker measurements, indicated as SRB endpoints. For proliferation assays for adherent cell types, individual cell types are cultured at sub-confluence and relative cell numbers quantified by SRB staining at time points optimized for each system (48 h: 3C and CASM3C systems; 72 h: BT and HDF3CGF systems; 96 h: SAg system). SRB was performed by staining cells with 0.1% SRB after fixation with 10% TCA and reading wells at 560 nm.Viability and proliferation of PBMC (T cells) was quantified by Alamar Blue reduction for the SAg and BT systems. For PBMC viability (referred to as PBMC Cytotoxicity within the assay endpoint names), cells were plated (75,000/well in a 96-well plate) and then chemical samples added for 1 h before addition of activators, SEB and TSST-1 (20 ng/mL final concentration each). Cells were incubated for 90 h. Then, Alamar Blue (20 uL/well) (Invitrogen, Cat DAL1100) was added for 6 h, and the plates were read with a fluorescence microplate reader at 546/580 nm (excitation/emission). For PBMC proliferation, cells were plated and activated as above but incubated for only 16 h prior to addition of Alamar Blue. Plates were read after 6 h.

Structure (SMILES)	AC50	outcome
O=C(Nc1ccc(Cl)cc1)Nc1ccc(Cl)c(Cl)c1	2.66 µM (active)	
CC(O)CC(C)(C)O (stereo not given)		inactive
O=C1c2ccccc2C(=O)N1CCc1noc(-c2ccc(CN3CCCCCC3)s2)n1		inactive
CCN(CC)C(=O)c1cc(S(=O)(=O)Cc2ccccc2)c(N2CCC(c3ccccc3)CC2)cc1N(CC)CCN(C)C	5.18 µM (active)	
CN(C)C(=O)C1(N2CCCCC2)CCN(CC[C@@]2(c3ccc(Cl)c(Cl)c3)CN(C(=O)c3ccccc3)CCO2)CC1	7.1 µM (active)	
O=C1O[C@H]([C@@H](O)CO)C(O)=C1O		inactive
CC1=CC(=O)/C(=C(/C)O)C(=O)O1		inactive
COc1ccc2cc(S(=O)(=O)N[C@H](CC(=O)N[C@H](Cc3ccc(CN4[C@H](C)CCC[C@@H]4C)cc3)C(=O)N(C)C(C)C)c3ccc4c(c3)OCO4)ccc2c1	20.8 µM (active)	
O=C(OCCCCCCOC(=O)c1ccccc1)c1ccccc1		inactive
CCCCCCCCCC(=O)O		inactive
CCCCCCCCCCCO	31.3 µM (active)	
CC(C)(O)c1ccc(CNC(=O)c2cccnc2Oc2ccc3nonc3c2)cc1		inactive
O=C(O)c1ccccc1C(=O)OCc1ccccc1		inactive
Cc1cn([C@H]2C[C@H](N=[N+]=[N-])[C@@H](CO)O2)c(=O)[nH]c1=O		inactive
NCc1cccc(C2CCN(C(=O)c3ccc(C#Cc4ccccc4F)o3)CC2)c1	11 µM (active)	
CN1C(=O)CC[C@H]1c1cccnc1		inactive
O=C(O)c1ccccc1-n1cc(C(=O)O)c(=O)c2cc(Nc3c(F)cc(F)cc3Cl)c(Cl)cc21		inactive
CCCCCCCC[Si](OCC)(OCC)OCC	31.4 µM (active)	
c1ccc(C[n+]2cccc3ccccc32)cc1		inactive
O=c1c(-c2ccc(O)cc2)coc2cc(O)cc(O)c12	25.8 µM (active)	

Structure (SMILES)	AC50	outcome
CN1C(=O)N(c2ccccc2Br)Cc2cnc(Nc3ccc4c(c3)OCC(CO)O4)nc21 (stereo not given)	20 µM (active)	
CCN(Cc1cccnc1)C(=O)c1cccc(Cl)c1[C@]1(C)C(=O)N(Cc2ccc(OC)cc2OC)c2ccc(Cl)cc21	6.28 µM (active)	
CC(=O)N1CCN(c2ccc(OC[C@H]3CO[C@](Cn4ccnc4)(c4ccc(Cl)cc4Cl)O3)cc2)CC1	29.1 µM (active)	
COCC(C)OCC(C)OCC(C)O (stereo not given)		inactive
Cc1cc2c(cc1C(F)(F)F)N(C(=O)Nc1ccc(Oc3cccnc3C)nc1)CC2		inactive
C[C@]12CC[C@@H]3c4ccc(O)cc4CC[C@H]3[C@@H]1CCC2=O		inactive
OC12N=C(c3ccccc3)SC1Cc1cc(Cl)ccc12 (stereo not given)	28.1 µM (active)	
O=C(O)Cc1cc(I)c(Oc2ccc(O)c(I)c2)c(I)c1		inactive
Cc1ccc2oc(CN(Cc3ccccc3)C(=O)Nc3c(F)cc(F)cc3F)c(-c3ccc(Cl)cc3)c2c1		inactive
O=C(O)Cn1c(=O)n(Cc2ccc(Br)cc2F)c(=O)c2ccc(Cl)cc21		inactive
O=c1ccc2ccccc2o1		inactive
CN(C)c1ccc(C(=C2C=CC(=[N+](C)C)C=C2)c2ccc(N(C)C)cc2)cc1	4.93 µM (active)	
CCCC(=O)OCCC(C)C		inactive
Clc1ccccc1C(c1ccccc1)(c1ccccc1)n1ccnc1	11.9 µM (active)	
COc1cccc([C@H](O)C2CCN(CCc3ccc(F)cc3)CC2)c1OC		inactive
CCCCCc1ccc(N)cc1	17.8 µM (active)	
CCCCCCCCOC(=O)c1cc(O)c(O)c(O)c1	20 µM (active)	
CN(C[C@@H](CC[N+]12CCC(C3CCCCC3)(CC1)CC2)c1ccc(Cl)c(Cl)c1)C(=O)c1cc(C(F)(F)F)cc(C(F)(F)F)c1	12.9 µM (active)	
COc1cc(C(=O)NC2CCN(C)CC2)ccc1Nc1ncc2c(n1)N(C1CCCC1)CC(F)(F)C(=O)N2C	18.6 µM (active)	
CC/C(=C(/CC)c1ccc(O)cc1)c1ccc(O)cc1	20 µM (active)	
